High-throughput results from PubChem BioAssay.
Shown is part of a subset that was picked to be rich in hits.
Tg IFNy HTS = T. gondii growth inhibition with IFN-gamma, primary screen, cell-based; Toxoplasma gondii growth in IFN-gamma-treated host cells; active compounds read low; activity change, negative = inhibition, % (test concentration not listed); actives 3.8% (n = 69,000); AID 1259416, 2018; in the data active = activity change below about -70%, passing the limit was not always enough;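 note: host cells are HeLa cells infected with Toxoplasma gondii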
An asterisk follows results filed as active; i = inactive; ! = not active in a repeat.

SMILES	Tg IFNy HTS
Cn1ncc(Cl)c1-c1cc(C(=O)N[C@H](CN)Cc2cccc(F)c2)sc1Cl	-85*
CC(=O)N1C(C(=O)O)Cc2c([nH]c3ccccc23)C1C (configuration not stated)	124
O=C(NC1CC1)c1cc2n(n1)CCCN(C(=O)c1n[nH]c3ccccc13)C2	-8
CCOc1ccc(C2c3[nH]c4ccccc4c3CCN2C(=O)c2cc(OC)c(OC)c(OC)c2)cc1 (configuration not stated)	247
CCc1ccccc1NS(=O)(=O)c1cc2c3c(c1)CCN3C(=O)CC2	-52
CCOc1ncccc1-c1nc(C)cc(NC)n1	7
COc1cccc(-c2nc(C)c(-c3ccc(SCc4ccc(C(F)(F)F)cc4)nn3)s2)c1	-42
CCc1nnc(SCC(=O)Nc2ccc(N3CCN(S(C)(=O)=O)CC3)cc2)o1	-11
COc1ccc(-c2cn3cc(C)ccc3n2)cc1	317
c1ccc(CN2CCc3ncnc(C4CCOC4)c3CC2)nc1 (configuration not stated)	i
CC(=O)C(C)(C)OC(=O)NCCc1ccc(Cl)cc1	-76*
Cc1ccc(F)cc1CC(=O)NCc1ccccc1-n1cncn1	2
CCOc1ccc(NC(=O)Cn2c(=O)cc(-c3nc(C)no3)c3ccccc32)cc1	21
CNC(=O)c1cc2c(nc1NC(C)C)CCN(C(=O)Nc1ccccc1)CC2	10
CC(C)CNC(=O)Cn1ncc2c(N3CCN(c4ccccn4)CC3)ncnc21	65
COc1ccc2[nH]c3c(c2c1)CCNC31C(=O)N(C)c2ccc(Br)cc21 (configuration not stated)	335
O=C(NCc1cccnc1)c1cc2cc(C34CC5CC(CC(C5)C3)C4)ccc2oc1=O	-63
Cc1sc2nc3n(c(=O)c2c1C)C(C)(C)Cc1ccccc1-3	-1
Cc1cccc(-c2nc(Cn3nnc(C(=O)NCc4ccc5c(c4)OCO5)c3C)c(C)o2)c1	-95*
Cc1ccc2[nH]nc(C(=O)N3CCCC(N)CC3)c2c1 (configuration not stated)	-40
CCN1CCC2(CC1)OC(=O)C(C)=C2C(=O)Nc1ccc2c(c1)OCO2	124
CCOc1ccc2oc(=O)cc(CN3CCN(Cc4nc(-c5ccc(Cl)cc5)oc4C)CC3)c2c1	-9
O=C(Cc1ccccc1)NO	-36
Cc1cc(C)cc(NC(=O)C2CC(=O)N(CCc3c[nH]c4ccc(C)cc34)C2)c1 (configuration not stated)	495
COc1ccc(-c2cn(CC[C@@H]3CC[C@@H](NC(=O)c4cnccn4)[C@H](CO)O3)nn2)cc1	-14
SMILES	Tg IFNy HTS
CCN1CCN(CCNC(=O)c2csc(-c3ccc(N4CCCC4)nc3)n2)CC1	-81*
Cc1noc(C)c1CCC(=O)N1CC(=O)N(C2CCCCC2)CC(OCc2cccnc2)C1 (configuration not stated)	-3
O=c1[nH]cc(Nc2ccccc2)c(=O)[nH]1	27
Cc1cc(OCC(=O)Nc2ccc(C(=O)OCC(C)C)cc2)cc(C)c1Cl	-55
CCOC(=O)c1cccc(NC(=O)c2ccncc2)c1	26
CCOC(=O)C(C)NC(=O)c1cc(-c2cccnc2)n[nH]1 (configuration not stated)	12
COc1cccc(-n2c(=O)c(C(=O)NC3CCCCCC3)c(O)c3cccnc32)c1	-113*
Cc1cccc(OCC(=O)N2CCC[C@@H]2C(=O)NCCc2csc(-c3ccccc3)n2)c1	5
CC(Nc1ncnc2ccccc12)c1ccccc1 (configuration not stated)	-93*
CCc1nc(SCC(=O)NCC2(O)C3CC4CC(C3)CC2C4)n[nH]1 (configuration not stated)	2
CC(C)N(C)Cc1ncn2c1CN(C(=O)c1ccc3ccccc3n1)CCC2	0
CC(C)c1cc(C2CCN(Cc3nccn3C)CC2)[nH]n1	5
CCCN(CCC)S(=O)(=O)c1ccc(NC(=O)c2ccc3c(c2)OCO3)cc1	-65
COc1ccccc1C(=O)NCCc1csc(-c2cccc(F)c2)n1	-78*
CCOC(=O)N1CCC(NC(=O)C2CC23CCN(C(=O)c2cccc4ccccc24)CC3)CC1 (configuration not stated)	11
Cc1ccc(CNC(=O)Cn2c(=O)c(S(=O)(=O)c3ccccc3)cc3ccccc32)cc1	11
O=C(NCc1cccnc1)c1c(O)c2ccccc2n(-c2ccccc2)c1=O	-5
Cc1nn2c(c1-c1ccccc1)N=C(c1ccco1)CC2c1ccco1 (configuration not stated)	26
COc1ccc(-c2nc3c(s2)CN(S(=O)(=O)c2cc(C)cc(C)c2)CC3)cc1OC	-125*
Cc1c2oc3c(C)ccc(C(=O)OC(C)C4NC(=O)C(C(C)C)N(C)C(=O)CN(C)C(=O)C5CCCN5C(=O)C(C(C)C)NC4=O)c3nc-2c(C(=O)OC(C)C2NC(=O)C(C(C)C)N(C)C(=O)CN(C)C(=O)C3CCCN3C(=O)C(C(C)C)NC2=O)c(N)c1=O (configuration not stated)	-83*
Cc1ccc(C2c3[nH]c4ccccc4c3CCN2C(=O)c2cccc(Cl)c2)cc1 (configuration not stated)	-89*
Cn1c(C(=O)NCc2ccco2)cc2c1c1ccccc1n2CC1CC1	4
COCCN1C[C@H]2C(=O)N(C)C3(CCN(c4ncc(C)cn4)CC3)[C@H]2C1	-7
CCc1c(C)sc2c1CCN(Cc1nc(-c3ccccc3Cl)oc1C)C2c1ccccc1 (configuration not stated)	-68
COc1ccc2c3c(n(C)c2c1)[C@@H](CO)N(C(=O)CN(C)C)CC31CN(Cc2nccs2)C1	-109*
SMILES	Tg IFNy HTS
CCc1ccc(Nc2nc(C(=O)NCc3cccc(OC)c3)nc3ccccc23)cc1	-72*
O=C(c1nc2c(s1)CCCN2CC1CC1)N1CCOCC1	-3
O=C(Cn1ncc2c(N3CCN(c4ccccn4)CC3)ncnc21)Nc1ccc(Br)cc1	-15
COc1ccc(-c2nc(NCC3CCN(Cc4cccc(C)c4)CC3)c3ccccc3n2)cc1	-36
CCN1c2ccc(C)cc2C(=O)NC12CCN(C(=O)c1ccc(F)c(F)c1)CC2	61
CC(C)(C)c1ccc(-c2nc3ccccc3[nH]2)cc1	-87*
COc1cccc(-c2nc3c(s2)CN(S(=O)(=O)c2cccc(Cl)c2)CC3)c1	-36
Cc1ccc2c(c1)cc(C(=O)NCc1nc(Cc3ccccc3)no1)n2C	-53
O=C(O)c1ccccc1O	7
Cc1noc(C)c1CC(=O)N1CC(C(=O)N2CCN(c3ccccc3)CC2)C1	22
Cc1ccc(NC(=O)c2ccoc2)cc1NCC#N	45
CC(C)CC1CNC(=O)C12CCN(S(=O)(=O)c1cccc(F)c1)CC2 (configuration not stated)	21
O=C(Nc1cccnc1)c1ccnn1-c1ccc2ccc(-c3cccnc3)cn12	-1
Cc1c(NCc2cccnc2)cccc1C(=O)N[C@@H]1CNC[C@H]1O	12
CCS(=O)(=O)N1C[C@@H]2COC[C@@]2(COc2cccnc2)C1	10
CCOc1ccc(-c2nccn2Cc2cccnc2)cn1	2
CN(Cc1ccccn1)C(=O)c1cc(-c2cnc(-c3cccc(F)c3)nc2)cn1C	170
COc1ccc(CNC(=O)c2nc(Nc3ccc(F)cc3)c3ccccc3n2)c(OC)c1	40
Cc1c(C(=O)N2CCC(C)CC2)oc2ccc3c(c12)C(O)CC1(CCCCC1)O3 (configuration not stated)	-100*
CN1C(=O)CCc2cc(NS(=O)(=O)c3ccc(Br)s3)ccc21	-97*
CCCc1c(-c2ccccc2)nc2[nH]c3ccccc3n2c1=O	171
Cc1cc(C)cc(NC(=O)C(=O)NCCc2csc(-c3ccc(F)cc3)n2)c1	-93*
COc1ccc(N2CCCC3(CN(C(=O)c4ccn[nH]4)CCO3)C2)cc1 (configuration not stated)	10
Fc1cccc(Cl)c1-c1nccn1Cc1cccnc1	3
